Shown are actives, neighbours in structure and some others; about 4% of the full set was active somewhere.
RecA intein inh – Mtb RecA intein splicing inhibition. P9WHJ3. cell-free RecA intein splicing, fluorescence. inhibition, % (concentration not given with the values). hit rate 0.75% among 290,000; in the data active = inhibition above about 30%; inconclusive = no clear call, values can overlap the other calls
Target sequence (P9WHJ3 whole entry, looked up): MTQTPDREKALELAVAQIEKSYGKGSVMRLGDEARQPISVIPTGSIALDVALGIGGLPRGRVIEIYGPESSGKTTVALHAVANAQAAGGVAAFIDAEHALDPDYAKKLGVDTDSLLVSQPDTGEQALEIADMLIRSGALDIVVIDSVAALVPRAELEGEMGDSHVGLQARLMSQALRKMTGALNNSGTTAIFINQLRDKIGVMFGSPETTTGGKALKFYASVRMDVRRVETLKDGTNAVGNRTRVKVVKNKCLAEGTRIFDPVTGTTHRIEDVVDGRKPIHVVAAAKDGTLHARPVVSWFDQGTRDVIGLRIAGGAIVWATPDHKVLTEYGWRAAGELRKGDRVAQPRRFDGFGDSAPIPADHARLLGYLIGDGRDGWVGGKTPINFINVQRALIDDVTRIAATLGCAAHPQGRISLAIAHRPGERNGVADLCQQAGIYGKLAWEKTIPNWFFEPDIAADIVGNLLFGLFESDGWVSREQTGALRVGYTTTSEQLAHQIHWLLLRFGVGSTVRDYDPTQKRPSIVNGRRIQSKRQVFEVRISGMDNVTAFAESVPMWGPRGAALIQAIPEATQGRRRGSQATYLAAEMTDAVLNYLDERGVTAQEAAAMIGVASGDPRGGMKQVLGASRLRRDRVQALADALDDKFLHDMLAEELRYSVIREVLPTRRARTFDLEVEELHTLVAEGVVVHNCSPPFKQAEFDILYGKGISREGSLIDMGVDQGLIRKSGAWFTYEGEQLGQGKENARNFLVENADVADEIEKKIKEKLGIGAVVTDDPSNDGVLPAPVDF
Mtb bLac sens – beta-lactam sensitization of Mtb H37Rv. M. tuberculosis H37Rv growth with meropenem, percent inhibition. AID 434955. inhibition, % at 25 µM. hit rate 0.27% among 330,000; call rule not given here;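 also: growth measured after seven days incubation then overnight dye step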
GDH-TPI counter-1 – counter-screen for M. tuberculosis FBA inhibitors: GDH-TPI coupled enzymes. GDH-TPI coupled enzyme counterscreen, NADH absorbance. inhibition, % at 4.8 µM. hit rate 1.2% among 360,000. AID 588335; in the data active = inhibition above about 30%
Mtb UGM inh – inhibitors of M. tuberculosis UDP-galactopyranose mutase | purified UGM, fluorescence polarization probe displacement | AID 504406 | P9WIQ1 | hit rate 0.06% among 320,000 | inhibition, % at 10 µM; in the data active = inhibition above about 10%, passing the limit was not always enough; inconclusive = no clear call, values can overlap the other calls
Rv3671c protease – inhibits the M. tuberculosis serine protease Rv3671c; hit rate 0.048% among 320,000; inhibition, % at 5.96 µM; in the data active = inhibition above about 38%;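 also: extracellular domain of Rv3671c used as enzyme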
Mtb FBA inh – Mtb fructose-bisphosphate aldolase inhibition | inhibition, % at 1 µM | hit rate 2.3% among 360,000 | purified M. tuberculosis FBA, fluorescence read-out
Mtb FBA confirm – Mtb FBA inhibition, confirmed; shares compounds with Mtb FBA inh; purified M. tuberculosis FBA, fluorescence read-out; inhibition, % at 1 µM; hit rate 78% among 5,600; AID 651616
GDH-TPI counter-2 – inhibits GDH-TPI coupling enzymes, flagging Mtb FBA hits; GDH-TPI coupled enzyme counterscreen, fluorescence; inhibition, % at 1 µM; hit rate 81% among 5,600; shares compounds with Mtb FBA inh; AID 652141; in the data active = inhibition above about 10%
Of the large screens only hits and unclear results are named; the others gave an inactive call (follow-up assays come after a bar, where shown). Rule as the data show it, unless noted: active = inhibition above about 27%; inactive = the rest.

Cc1c(OC(C)C(=O)NCCCN2CCOCC2)ccc2c3c(c(=O)oc12)CCCC3 (centres undefined)	Mtb FBA inh 27 | Mtb FBA confirm 48 | GDH-TPI counter-2 38
COc1ccccc1C(=O)NNC(=O)c1ccc(Br)o1	none
O=C(Nc1ccccc1Cl)C1CCCN(c2ncnc3c2nc2n3CCCCC2)C1 (centres undefined)	none
COc1cccc(C2C(C#N)=C(C)NC3=C2C(=O)CC(C)(C)C3)c1 (centres undefined)	Mtb FBA inh 93.4 | Mtb FBA confirm active | GDH-TPI counter-2 183.2
CCCCNC(=O)c1cc2cc(CC)ccc2[nH]1	Mtb FBA inh 31.1 | Mtb FBA confirm 79.4 | GDH-TPI counter-2 65.4
Cc1ccc(NC(=O)Cn2nc(C(=O)O)c3ccccc3c2=O)cc1S(=O)(=O)N1CCCCCC1	none (no result: RecA intein inh, Mtb bLac sens, Mtb UGM inh, Rv3671c protease)
COc1cc(OC)cc(-c2nc3ccccc3s2)c1	none
Cc1ccc(-c2csc(NC(=O)CN3CC(C)OC(C)C3)n2)cc1 (centres undefined)	Mtb FBA inh 42 | Mtb FBA confirm 88 | GDH-TPI counter-2 67
COC(=O)c1ccc2nc(-c3cccc(N)c3)cn2c1	none
Cc1onc(-c2ccccc2Cl)c1C(=O)Nc1nnc(-c2ccc(Cl)cc2Cl)s1	Mtb FBA inh 62 | Mtb FBA confirm 68 | GDH-TPI counter-2 57
O=C(COc1ccccc1)Nc1ccc(-c2nnc(-c3ccco3)o2)cc1	Mtb FBA inh 36 | Mtb FBA confirm inactive | GDH-TPI counter-2 inactive
COc1ccc(C(=O)NCCNc2nc3c(C)cccc3cc2C#N)cc1OC	Mtb FBA inh 29 | Mtb FBA confirm active | GDH-TPI counter-2 active
CN(C)c1ccc(C2Nc3ccccc3C(=O)N2CCN2CCNC2=O)cc1 (centres undefined)	none
O=C(CSc1n[nH]c(-c2ccc(Br)cc2)n1)N1CCOCC1	none (no result: RecA intein inh)
Cc1cccc2c1-c1sc(C(=O)Nc3nccs3)cc1CO2	Mtb FBA inh 42 | Mtb FBA confirm inactive | GDH-TPI counter-2 inactive
COC(=O)c1ccc(C(=S)N2CCOCC2)cc1	none
CCCCn1c(-c2ccc(OC)cc2)nc2c(=O)n(C)c(=O)[nH]c21	Mtb FBA inh 57.8 | Mtb FBA confirm 106.7 | GDH-TPI counter-2 105.9
COC(=O)C1CCN(C(=O)COC(=O)c2cc(-c3ccccc3)nc3ccc(OC)cc23)CC1	Mtb FBA inh 82.6 (no result: RecA intein inh) | Mtb FBA confirm 58.0 | GDH-TPI counter-2 51.2
CCn1ccnc1CN1CCCC(C(=O)c2cccc(C(F)(F)F)c2)C1 (centres undefined)	none
COc1cc2ccccc2cc1C(=O)OCC(=O)c1c(N)n(C)c(=O)n(C)c1=O	Mtb FBA inh 28.2 (no result: RecA intein inh) | Mtb FBA confirm 177.7 | GDH-TPI counter-2 142.0
COc1ccc(-c2nnc(-c3ccc(C)cc3)o2)cc1	Mtb FBA inh 62.4 | Mtb FBA confirm inactive | GDH-TPI counter-2 inactive
CC(=O)c1ccc(OC2(C)CCN(Cc3ccc4c(c3)OCCO4)C2)cc1 (centres undefined)	none (no result: RecA intein inh, Mtb bLac sens, Mtb UGM inh, Rv3671c protease)
O=c1oc2ccccc2c2c1cnc1ccccc12	none (no result: RecA intein inh, Mtb bLac sens, Mtb UGM inh, Rv3671c protease)
CN(C)CCNc1oc(COc2cccc(Cl)c2)nc1C#N	none
N#Cc1sc2nc(-c3ccccc3)cc(-c3ccco3)c2c1N	none
Cc1cc(C(=O)COC(=O)c2nccnc2N)c(C)n1C	Mtb UGM inh inconclusive, Mtb FBA inh 62.1 | Mtb FBA confirm inactive | GDH-TPI counter-2 inactive
CC(=O)NCC(=O)NNC1CC(=O)N(c2cccc(Cl)c2)C1=O (centres undefined)	none
Cc1ccc(C(=O)NC2CC(C)(C)NC(C)(C)C2)cc1	none (no result: RecA intein inh)
COCc1cc(C)nc2sc(C(=O)OC(C)C)c(N)c12	Mtb FBA inh 40.6 | Mtb FBA confirm active | GDH-TPI counter-2 174.8
Cc1ccc(NC(=O)C2(C)CCN2C2Cc3ccccc3C2)cc1 (centres undefined)	none (no result: RecA intein inh, Mtb bLac sens, Mtb UGM inh, Rv3671c protease)
CCc1ccc(Nc2n[n+](-c3ccccc3)c(-c3ccc(N(CC)CC)cc3)s2)cc1	Mtb FBA inh 51.4 | Mtb FBA confirm 36.3 | GDH-TPI counter-2 34.8
CCCCN(C)CCNC(=O)c1c[nH]c2ccc(S(=O)(=O)N(CC)CC)cc2c1=O	Mtb FBA inh 29 | Mtb FBA confirm 51 | GDH-TPI counter-2 52
CCN(CC)c1cc(C)c2cc(NC(=O)CNC(C)=O)ccc2n1	Mtb FBA inh 49.3 | Mtb FBA confirm 101.2 | GDH-TPI counter-2 110.1
COCC(C)NC(=O)c1cc(OC)cc(OC)c1 (centres undefined)	none
Nc1nc2ccccc2cc1S(=O)(=O)c1ccccc1	Mtb FBA inh 51.3 | Mtb FBA confirm 115.7 | GDH-TPI counter-2 98.0
CCOC(=O)C1CCN(S(=O)(=O)c2ccc3oc(=O)ccc3c2)CC1	none
CC1=NN(c2cccc(F)c2)C(=O)/C1=C/c1ccc(N(C)C)cc1	none
COc1ccc(N(CC(=O)NCc2ccc(F)cc2)C(=O)Cn2nnc(-c3ccc(C)o3)n2)cc1OC	none (no result: RecA intein inh)
CC(=O)Nc1ccc(-c2nc3cc(Cl)ccc3o2)cc1	Mtb FBA inh 29 | Mtb FBA confirm active | GDH-TPI counter-2 active
CCCCn1c(N)c(N(CCOC)C(=O)c2cccc(S(=O)(=O)N(C)c3ccc(C)cc3)c2)c(=O)[nH]c1=O	none
CCOc1cc(O)c(-c2[nH]ncc2-c2nc(C)cs2)cc1CC	none
COc1cccc(/C=C/C(=O)OCC(=O)Nc2cccc(S(=O)(=O)NC3=NCCCCC3)c2)c1	Mtb FBA inh 35.5 (no result: RecA intein inh) | Mtb FBA confirm inactive | GDH-TPI counter-2 inactive
COc1ccc2oc(C(=O)OCC(=O)N3CCCCC3C)c(C)c2c1 (centres undefined)	Mtb FBA inh 63 (no result: RecA intein inh) | Mtb FBA confirm 195 | GDH-TPI counter-2 169
CC(Oc1ccc2c3c(c(=O)oc2c1)CCCC3)C(=O)NCC1CCC(C(=O)O)CC1 (centres undefined)	Mtb FBA inh 73.0 | Mtb FBA confirm 63.0 | GDH-TPI counter-2 56.6
Cc1c(CC(=O)NCC(=O)N[C@H](Cc2ccccc2)C(=O)O)c(=O)oc2cc(O)ccc12	none (no result: Mtb FBA inh)
CCOC(=O)c1cnc2ccc(C)cn2c1=O	Mtb FBA inh 65 (no result: RecA intein inh) | Mtb FBA confirm inactive | GDH-TPI counter-2 inactive
COc1ccc2c(c1)cc(C(=O)N[C@H](C(=O)N1CCC[C@H]1C(=O)O)C(C)C)n2C	Mtb FBA inh 106.1 | Mtb FBA confirm 159.2 | GDH-TPI counter-2 112.8
C=CCn1cc(-c2cccc(Cl)c2)cc(C#N)c1=O	Mtb FBA inh 27.8 | Mtb FBA confirm 69.1 | GDH-TPI counter-2 48.4
